High-throughput results (PubChem)
Methyltransferases – Primary Screen for Target Class Profiling of Small Molecule Inhibitors of Methyltransferases; purified enzyme, MTase-Glo SAH luminescence; stronger effect = lower value; calls only at 40 µM; hit rate 3.9% among 25,000; AID 1745853, 2022; call rule not given here
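Each enzyme was reacted with SAM and its substrate, with compounds tested once at 40 uM; SAH formed was read by MTase-Glo luminescence.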
The depositor's hits bear a star; i = inactive; + = active, no number; ! = a repeat was not active. The sample as a whole holds a higher share of hits than the screen did. % is scaled to controls: 0 for no effect and ±100 for the full control effect.

SMILES | Methyltransferases
O=C1CCC(C(=O)N2CCOCC2)CN1CCCc1ccccc1 (stereo not drawn) | i
O=C1CN(Cc2cccc(F)c2)S(=O)(=O)c2ccccc2N1Cc1ccc(Cl)cc1 | i
O=C(CCn1ccc2cc(S(=O)(=O)N3CCCCC3)ccc21)N1CCN(C(=O)c2ccco2)CC1 | i
COc1nccc(N2CCC(CC(=O)NCCCN3CCCC3=O)CC2)n1 | i
Cc1ccc(CSc2nnc3n(C)c(=O)c4ccc(C(=O)NC5CCCCC5)cc4n23)cc1 | i
COc1ccc(-c2cc3n(n2)CC(C)(C(=O)NCc2ccccc2)N(Cc2ccc(C)cc2)C3=O)cc1 (stereo not drawn) | i
Nc1ccc(-c2nc3ccc(-c4nc5ccc(N)cc5[nH]4)cc3[nH]2)cc1 | i
Cc1noc2c(-c3cnn(C)c3)cc(-c3cccnc3)nc12 | i
COCC1CN(C2CCC2)CC12CCN(C(=O)NCCc1ccccc1)CC2 (stereo not drawn) | i
C=C1C(=O)OC2C1CCC1(C)C(O)CCC(=C)C21 (stereo not drawn) | +
CCc1ccc(-c2cc3n(n2)CC(C)(C(=O)NC2CCCCC2)N(Cc2ccccc2)C3=O)cc1 (stereo not drawn) | i
O=C(c1cccnc1)N1CCC2(CC1)CC(N(C(=O)c1ccccc1)C1CC1)CCO2 (stereo not drawn) | i
CC1(C(=O)NCc2ccccc2)Cn2c(cc3ccccc32)C(=O)N1Cc1ccc(F)cc1 (stereo not drawn) | i
COc1ccc(CN2C(=O)c3cc4sccc4n3CC2(C)C(=O)NC2CCCCCC2)cc1 (stereo not drawn) | i
CN1CCN(C(=O)c2ccc(Nc3nccc(-c4cccs4)n3)cc2Cl)CC1 | +
O=C(CCn1ccc2cc(S(=O)(=O)N3CCCCC3)ccc21)NC1CCCCC1 | i
COc1ccc(OC)c(CN2C(=O)c3nc4ccccc4n3CC2(C)C(=O)NCc2ccccc2)c1 (stereo not drawn) | i
C/C=C(\C)C(=O)OC[C@H]1O[C@@H](O[C@H]2[C@@H](O[C@H]3O[C@H](CO)[C@@H](O)[C@H](O)[C@H]3O[C@@H]3O[C@H](CO)[C@@H](O)[C@H](O)[C@H]3O)O[C@H](COC(=O)/C(C)=C/C)[C@@H](O)[C@@H]2O)[C@H](O)[C@@H](O)[C@@H]1O | i
CC1CCCC(NC(=O)C2(C)Cn3c(cc4sccc43)C(=O)N2C2CCCCCC2)C1C (stereo not drawn) | i
COc1ccccc1CNC(=O)c1ccc2c(=O)nc3c(-c4ccc(Cl)cc4)n[nH]n3c2c1 | i
O=C(O)c1cc(N(Cc2ccc(C3CCCCC3)cc2)C(=O)c2ccc(Oc3ccccc3)cc2)ccc1O | +
CN1C(=O)c2cc(C(=O)NCc3ccccc3Br)nn2CC1(C)C(=O)NC1CCCC1 (stereo not drawn) | i
Cc1ccsc1C(=O)N1CCN(c2cc(-c3cccs3)[nH]n2)CC1 | i
CCOCCCN1C(=O)c2ccc(-c3ccco3)n2CC1(C)C(=O)NC1CCCCCC1 (stereo not drawn) | i
C=C1C(=O)O[C@@H]2C[C@H](C)[C@@]3(O)C=C(C(C)=O)[C@]4(CC3C[C@H]12)C(=O)O[C@H]1C[C@@H](C)C(CCC(C)=O)=CC[C@H]14 (stereo partly drawn) | i
SMILES | Methyltransferases
COc1ccc(-c2cc3n(n2)CC(C)(C(=O)NC2CCCCC2)N(Cc2ccc(C)cc2)C3=O)cc1 (stereo not drawn) | i
COc1cc2c(cc1O)CC[C@@H]1[C@@H]2CC[C@]2(C)[C@@H](O)CC[C@@H]12 | +
Cn1cc(CN2CCN(c3ccc(C#N)cn3)CC2)c(-c2ccccc2)n1 | i
OC1COC(OCC2OC(OCCc3ccccc3)C(O)C(O)C2O)C(O)C1O (stereo not drawn) | +
O=C(c1ccncc1)N1CC2CCC(C1)N2Cc1ccc(-c2cccs2)cc1 | i
CCOCCCN1C(=O)c2cc3c(OC)ccc(OC)c3n2CC1(C)C(=O)NC1CCCCCC1 (stereo not drawn) | i
CC(C)c1ccc(N2C(=O)c3cc(-c4ccccc4)nn3CC2(C)C(=O)NCc2ccccc2)cc1 (stereo not drawn) | i
COCCCNc1nc2c(S(=O)(=O)c3ccc(C)c(C)c3)nnn2c2ccccc12 | i
COc1ccccc1NC(=O)c1sc(=S)n2c1[nH]c(=O)c1ccc(Cl)cc12 | i
CN1C(=O)CCCCC1C(=O)NCC1CCCCC1 (stereo not drawn) | i
Cc1cnc(C(=O)NCCc2ccc(S(=O)(=O)NC(=O)NC3CCCCC3)cc2)cn1 | i
CCCCN1C(=O)c2cc(C(=O)Nc3c(C)cc(C)cc3C)nn2CC1(C)C(=O)NC1CCCC1 (stereo not drawn) | i
O=C(CCc1nnc2n(Cc3ccccc3)c(=O)c3ccccc3n12)N1CCN(C2CCCCC2)CC1 | i
Cc1ccc(N2C(=O)c3cc(C(C)(C)C)nn3CC2(C)C(=O)NCc2ccccc2)c(C)c1 (stereo not drawn) | i
CN1CCN(c2nc3c(c(=O)[nH]2)CCN(Cc2cn[nH]c2-c2ccc(F)cc2)CC3)CC1 | i
CC(=O)Nc1ccc(-c2c(C(C)C)nn(-c3cccc(F)c3)c2OC(C)=O)cc1 | i
CO[C@H]1c2cc(C(C)C)c(O)c(O)c2[C@@]23CCCC(C)(C)C2[C@@H]1OC3=O (stereo partly drawn) | i
Cn1c(=O)c2ccc(C(=O)NC3CCCCC3)cc2n2c(=O)n(Cc3ccc(Cl)cc3)nc12 | i
Cc1cccc(-c2nnn3c2nc(NCc2ccc(F)cc2)c2ccccc23)c1 | i
COCCNC(=O)CCc1nnc2n(Cc3ccc(Cl)cc3)c(=O)c3ccccc3n12 | i
Cc1ccc(C)c(Cn2nc3n(CCc4ccccc4)c(=O)c4ccccc4n3c2=O)c1 | i
Cc1ccccc1-n1c(Cn2nc(-c3cccc(O)c3)c3c(N)ncnc32)nc2cccc(C)c2c1=O | +
Cc1ccc2c(c1)c1c(n2CCc2ccc(C)nc2)CCN(C)C1 | +
CC(C)CCNC(=O)C1c2c(n(C)c3ccccc23)SCC(=O)N1c1ccc(F)cc1F (stereo not drawn) | i
CN(C)CCCNc1nc(CN2CCN(C(c3ccc(Cl)cc3)c3ccc(Cl)cc3)CC2)nc2ccccc12 | +
SMILES | Methyltransferases
CC1CC(C)CN(CCCN2C(=O)c3cc4sccc4n3CC2(C)C(=O)NC2CCCCCCC2)C1 (stereo not drawn) | i
Cn1nccc1CN1CC2(C1)C(=O)Nc1ccccc12 | i
COc1ccc(CN2Cc3[nH]cnc3C[C@H]2c2nc(Cc3ccccc3)no2)cc1 | i
COc1ccc(CNC(=O)c2cnc3c(c2)N(C(=O)CCc2ccccc2)CCC3)cc1OC | i
COCCN1CCC(C(=O)N2CCn3nc(Cc4ccccc4)cc3C2)C1 (stereo not drawn) | i
CCCn1c(=O)c2ccc(Cl)cc2n2c(SCC(=O)Nc3cccc(C)c3)nnc12 | i
CC1(C(=O)NC2CCCCCC2)Cn2c(cc3sccc32)C(=O)N1Cc1ccc(F)cc1 (stereo not drawn) | i
